Tests used:
Conditions in all cases: treatment time: 24 h
A549-ACTB-RAB5A [1] = assay: phenotypically active (imaging signature differs from DMSO and reproducible) at any of 0.3-9 uM (binary (1 = active, 0 = inactive)); higher = active
In short: (§1)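 Phenotypic activity depended on meeting both a deviation and a reproducibility criterion. The fifteen gene-edited A549, HepG2 and WPMY1 reporter lines were treated at 0.3, 1, 3 or 9 µM for 24 h, four wells each, then imaged live with features normalised to solvent control wells. Deviation required ≥3 of 4 wells past the 95th percentile of control Euclidean distances, and reproducibility a median replicate Pearson correlation above the 95th percentile of non-replicates.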

A549-CANX-COX4 = assay: as above
In short: as §1

A549-GM130-SQSTM1 [2] = assay: as above
In short: as §1

A549-TP53BP1-CLTA [3] = assay: as above
In short: as §1

A549-TUBA1B-RELA = assay: as above
In short: as §1

HepG2-ACTB-RAB5A [4] = assay: as above
In short: as §1

HepG2-CANX-COX4 = assay: as above
In short: as §1

HepG2-GM130-SQSTM1 = assay: as above
In short: as §1

HepG2-TP53BP1-CLTA = assay: as above
In short: as §1

HepG2-TUBA1B-RELA = assay: as above
In short: as §1

WPMY1-ACTB-RAB5A = assay: as above
In short: as §1

WPMY1-CANX-COX4 = assay: as above
In short: as §1

WPMY1-GM130-SQSTM1 [5] = assay: as above
In short: as §1

WPMY1-TP53BP1-CLTA = assay: as above
In short: as §1

WPMY1-TUBA1B-RELA = assay: as above
In short: as §1

A549-ACTB-RAB5A [6] = assay: lowest phenotypically active concentration; higher = less potent
In short: as §1

A549-GM130-SQSTM1 [7] = assay: as above
In short: as §1

A549-TP53BP1-CLTA [8] = assay: as above
In short: as §1

HepG2-ACTB-RAB5A [9] = assay: as above
In short: as §1

WPMY1-GM130-SQSTM1 [10] = assay: as above
In short: as §1

| Compound | phenotypically active (A549-ACTB-RAB5A [1]) | phenotypically active (A549-CANX-COX4) | phenotypically active (A549-GM130-SQSTM1 [2]) | phenotypically active (A549-TP53BP1-CLTA [3]) | phenotypically active (A549-TUBA1B-RELA) | phenotypically active (HepG2-ACTB-RAB5A [4]) | phenotypically active (HepG2-CANX-COX4) | phenotypically active (HepG2-GM130-SQSTM1) | phenotypically active (HepG2-TP53BP1-CLTA) | phenotypically active (HepG2-TUBA1B-RELA) | phenotypically active (WPMY1-ACTB-RAB5A) | phenotypically active (WPMY1-CANX-COX4) | phenotypically active (WPMY1-GM130-SQSTM1 [5]) | phenotypically active (WPMY1-TP53BP1-CLTA) | phenotypically active (WPMY1-TUBA1B-RELA) | lowest phenotypically active concentration (A549-ACTB-RAB5A [6]) | lowest phenotypically active concentration (A549-GM130-SQSTM1 [7]) | lowest phenotypically active concentration (A549-TP53BP1-CLTA [8]) | lowest phenotypically active concentration (HepG2-ACTB-RAB5A [9]) | lowest phenotypically active concentration (WPMY1-GM130-SQSTM1 [10]) |
| --- | --- | --- | --- | --- | --- | --- | --- | --- | --- | --- | --- | --- | --- | --- | --- | --- | --- | --- | --- | --- |
| CC(C)N(CCC(C(N)=O)(c1ccccc1)c1ccccn1)C(C)C (centres undefined) [disopyramide] | 0 (inactive) | 0 (inactive) | 0 (inactive) | 0 (inactive) | 0 (inactive) | 0 (inactive) | 0 (inactive) | 0 (inactive) | 0 (inactive) | 0 (inactive) | 0 (inactive) | 0 (inactive) | 0 (inactive) | 0 (inactive) | 0 (inactive) |  |  |  |  |  |
| Nc1ccncc1 [dalfampridine] | 0 (inactive) | 0 (inactive) | 0 (inactive) | 0 (inactive) | 0 (inactive) | 0 (inactive) | 0 (inactive) | 0 (inactive) | 0 (inactive) | 0 (inactive) | 0 (inactive) | 0 (inactive) | 0 (inactive) | 0 (inactive) | 0 (inactive) |  |  |  |  |  |
| O=C1CN=C(c2ccccc2)c2cc(Cl)ccc2N1CC(F)(F)F [halazepam] | 0 (inactive) | 0 (inactive) | 0 (inactive) | 0 (inactive) | 0 (inactive) | 0 (inactive) | 0 (inactive) | 0 (inactive) | 0 (inactive) | 0 (inactive) | 0 (inactive) | 0 (inactive) | 0 (inactive) | 0 (inactive) | 0 (inactive) |  |  |  |  |  |
| O=c1cccc2n1C[C@H]1CNC[C@H]2C1 [Cytisine nitrate hydrate] | 0 (inactive) | 0 (inactive) | 0 (inactive) | 0 (inactive) | 0 (inactive) | 0 (inactive) | 0 (inactive) | 0 (inactive) | 0 (inactive) | 0 (inactive) | 0 (inactive) | 0 (inactive) | 0 (inactive) | 0 (inactive) | 0 (inactive) |  |  |  |  |  |
| Fc1ccccc1C1=NCC(=S)N(CC(F)(F)F)c2ccc(Cl)cc21 [quazepam] | 0 (inactive) | 0 (inactive) | 0 (inactive) | 0 (inactive) | 0 (inactive) | 0 (inactive) | 0 (inactive) | 0 (inactive) | 0 (inactive) | 0 (inactive) | 0 (inactive) | 0 (inactive) | 0 (inactive) | 0 (inactive) | 0 (inactive) |  |  |  |  |  |
| COc1cc2c(c(OC)c1OC)-c1ccc(OC)c(=O)cc1[C@@H](NC(C)=O)CC2 [colchicine] | 1 (active) | 1 (active) | 1 (active) | 1 (active) | 1 (active) | 1 (active) | 1 (active) | 1 (active) | 1 (active) | 1 (active) | 1 (active) | 1 (active) | 1 (active) | 1 (active) | 1 (active) | ≤ 0.3 µM | ≤ 0.3 µM | ≤ 0.3 µM | ≤ 0.3 µM | ≤ 0.3 µM |
| CC[C@H]1CN2CCc3cc(OC)c(OC)cc3[C@@H]2C[C@@H]1C[C@H]1NCCc2cc(OC)c(OC)cc21 [emetine] | 1 (active) | 1 (active) | 1 (active) | 1 (active) | 1 (active) | 1 (active) | 1 (active) | 1 (active) | 1 (active) | 1 (active) | 1 (active) | 1 (active) | 1 (active) | 1 (active) | 1 (active) | ≤ 0.3 µM | ≤ 0.3 µM | ≤ 0.3 µM | ≤ 0.3 µM | ≤ 0.3 µM |
| COc1cc2c(cc1OC)[C@@]13CCN4CC5=CCO[C@H]6CC(=O)N2[C@H]1[C@H]6[C@H]5C[C@H]43 [Brucine] | 0 (inactive) | 0 (inactive) | 0 (inactive) | 0 (inactive) | 0 (inactive) | 0 (inactive) | 0 (inactive) | 0 (inactive) | 0 (inactive) | 0 (inactive) | 0 (inactive) | 0 (inactive) | 0 (inactive) | 0 (inactive) | 0 (inactive) |  |  |  |  |  |
| Cc1sc2c(c1C)C(c1ccc(Cl)cc1)=N[C@@H](CC(N)=O)c1nnc(C)n1-2 | 1 (active) | 1 (active) | 1 (active) | 1 (active) | 1 (active) | 1 (active) | 1 (active) | 1 (active) | 1 (active) | 1 (active) | 1 (active) | 1 (active) | 1 (active) | 1 (active) | 1 (active) | ≤ 0.3 µM | ≤ 0.3 µM | ≤ 0.3 µM | ≤ 0.3 µM | ≤ 0.3 µM |
| CNC(C)(C)Cc1ccccc1 [mephentermine] | 0 (inactive) | 0 (inactive) | 0 (inactive) | 0 (inactive) | 0 (inactive) | 0 (inactive) | 0 (inactive) | 0 (inactive) | 0 (inactive) | 0 (inactive) | 0 (inactive) | 0 (inactive) | 0 (inactive) | 0 (inactive) | 0 (inactive) |  |  |  |  |  |
| CC(C)CC(N(C)C)C1(c2ccc(Cl)cc2)CCC1 (centres undefined) [sibutramine] | 0 (inactive) | 0 (inactive) | 0 (inactive) | 0 (inactive) | 0 (inactive) | 0 (inactive) | 0 (inactive) | 0 (inactive) | 0 (inactive) | 0 (inactive) | 0 (inactive) | 0 (inactive) | 0 (inactive) | 0 (inactive) | 0 (inactive) |  |  |  |  |  |
| COC[C@H]1OC(=O)c2coc3c2[C@@]1(C)C1=C(C3=O)[C@@H]2CCC(=O)[C@@]2(C)C[C@H]1OC(C)=O [wortmannin] | 1 (active) | 1 (active) | 1 (active) | 1 (active) | 1 (active) | 0 (inactive) | 0 (inactive) | 0 (inactive) | 0 (inactive) | 0 (inactive) | 0 (inactive) | 0 (inactive) | 0 (inactive) | 0 (inactive) | 0 (inactive) | 1 µM | 3 µM | 9 µM |  |  |
| Cc1cc2c(C(C)C)c(O)c(O)c(C=O)c2c(O)c1-c1c(C)cc2c(C(C)C)c(O)c(O)c(C=O)c2c1O [gossypol] | 1 (active) | 1 (active) | 1 (active) | 1 (active) | 1 (active) | 1 (active) | 1 (active) | 1 (active) | 1 (active) | 1 (active) | 1 (active) | 1 (active) | 1 (active) | 1 (active) | 1 (active) | 3 µM | 3 µM | 9 µM | 9 µM | 9 µM |
| Cc1ccc(-c2nc3ccc(C)cn3c2CC(=O)N(C)C)cc1 [zolpidem] | 0 (inactive) | 0 (inactive) | 0 (inactive) | 0 (inactive) | 0 (inactive) | 0 (inactive) | 0 (inactive) | 0 (inactive) | 0 (inactive) | 0 (inactive) | 0 (inactive) | 0 (inactive) | 0 (inactive) | 0 (inactive) | 0 (inactive) |  |  |  |  |  |
| CCN(C(C)=O)c1cccc(-c2ccnc3c(C#N)cnn23)c1 [zaleplon] | 0 (inactive) | 0 (inactive) | 0 (inactive) | 0 (inactive) | 0 (inactive) | 0 (inactive) | 0 (inactive) | 0 (inactive) | 0 (inactive) | 0 (inactive) | 0 (inactive) | 0 (inactive) | 0 (inactive) | 0 (inactive) | 0 (inactive) |  |  |  |  |  |
| C[C@]12C/C(=C\O)C(=O)C[C@@H]1CC[C@@H]1[C@@H]2CC[C@@]2(C)[C@H]1CC[C@]2(C)O [oxymetholone] | 1 (active) | 0 (inactive) | 0 (inactive) | 0 (inactive) | 0 (inactive) | 0 (inactive) | 0 (inactive) | 0 (inactive) | 0 (inactive) | 0 (inactive) | 0 (inactive) | 0 (inactive) | 0 (inactive) | 0 (inactive) | 0 (inactive) | 9 µM |  |  |  |  |
| CC(C)(C)c1cc(C=C(C#N)C#N)cc(C(C)(C)C)c1O [Malonoben] | 1 (active) | 1 (active) | 1 (active) | 1 (active) | 1 (active) | 1 (active) | 1 (active) | 1 (active) | 1 (active) | 1 (active) | 1 (active) | 1 (active) | 1 (active) | 1 (active) | 1 (active) | 1 µM | ≤ 0.3 µM | 3 µM | 1 µM | 1 µM |
| CC1=CC(=O)C2=C(C)C[C@H](O)[C@@H]3[C@H](OC(=O)[C@H]3C)[C@@H]12 [Austricine hydrate] | 0 (inactive) | 0 (inactive) | 0 (inactive) | 0 (inactive) | 0 (inactive) | 0 (inactive) | 0 (inactive) | 0 (inactive) | 0 (inactive) | 0 (inactive) | 0 (inactive) | 0 (inactive) | 0 (inactive) | 0 (inactive) | 0 (inactive) |  |  |  |  |  |
| N#CC(O[C@@H]1O[C@H](CO[C@@H]2O[C@H](CO)[C@@H](O)[C@H](O)[C@H]2O)[C@@H](O)[C@H](O)[C@H]1O)c1ccccc1 (some centres undefined) [Amygdalin] | 0 (inactive) | 0 (inactive) | 0 (inactive) | 0 (inactive) | 0 (inactive) | 0 (inactive) | 0 (inactive) | 0 (inactive) | 0 (inactive) | 0 (inactive) | 0 (inactive) | 0 (inactive) | 0 (inactive) | 0 (inactive) | 0 (inactive) |  |  |  |  |  |
| O[C@H]1[C@H](O)[C@@H](O)CN2CC[C@H](O)[C@H]12 [Castanospermine] | 0 (inactive) | 0 (inactive) | 0 (inactive) | 0 (inactive) | 0 (inactive) | 0 (inactive) | 0 (inactive) | 0 (inactive) | 0 (inactive) | 0 (inactive) | 0 (inactive) | 0 (inactive) | 0 (inactive) | 0 (inactive) | 0 (inactive) |  |  |  |  |  |
| O=C1C[C@@H]2OCC=C3C[N+]4([O-])CC[C@]56c7ccccc7N1[C@H]5[C@H]2[C@H]3C[C@@H]64 (some centres undefined) [Genostrychnine base] | 0 (inactive) | 0 (inactive) | 0 (inactive) | 0 (inactive) | 0 (inactive) | 0 (inactive) | 0 (inactive) | 0 (inactive) | 0 (inactive) | 0 (inactive) | 0 (inactive) | 0 (inactive) | 0 (inactive) | 0 (inactive) | 0 (inactive) |  |  |  |  |  |

— the supplement of paper PMC7411054
